# Source: the supplement of paper PMC6607015
# Structures can show the parent of a compound that is named as a salt.
# Tested on: A431
# Experiment: filipin (cholesterol) integrated intensity within LBPA endosomes, Z-score; higher = more cholesterol in LBPA endosomes
# Conditions: compound concentration in added solution (µM; 5 µl added to 20 µl cells): 10; 18 h
# Procedure, shortened: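 Duplicate 384-well imaging plates were prepared with 5 µl of 10 µM compound solution per well, and 3,500 HeLa MZ or A431 cells in 20 µl were added on top. Following 18 h of incubation and fixation in 4% PFA, cells received 6C4 anti-LBPA antibody, filipin, propidium iodide and CellTracker green. Four images per well at 20× were segmented in MetaXpress to yield per-cell integrated LBPA or filipin intensity, whole-cell or within LBPA endosomes. These intensities are reported as Z-scores normalised in AcuityXpress.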
row,Structure (SMILES),filipin (z-score)
1,C=C1C[C@@H]2[C@H](CC[C@]3(C)C(=O)CC[C@@H]23)[C@@]2(C)C=CC(=O)C=C12 [Exemestane],-0.537
2,CC[N+]1(C)CCCC(OC(=O)C(O)(c2ccccc2)c2ccccc2)C1 (stereo not given) [Pipenzolate bromide],-0.297
3,C=CCC1(CC(C)C)C(=O)NC(=O)NC1=O [Butalbital],-0.55
4,CCCC(C)C1(CC)C(=O)NC(=O)NC1=O (stereo not given) [Pentobarbital],-0.553
5,"CC(=O)OCC1=C(C(=O)O)N2C(=O)[C@@H](N)[C@H]2SC1 [Cephalosporanic acid, 7-amino]",-0.581
6,Cc1cccc(C)c1NC1=NCCCS1 [Xylazine],-0.524
7,CC(C)(N)Cc1ccccc1 [Phentermine hydrochloride],-0.29
8,CN(C)C(=O)Oc1cc(OC(=O)N(C)C)cc(C(O)CNC(C)(C)C)c1 (stereo not given) [Bambuterol hydrochloride],-0.64
9,CN1C[C@H](C(=O)N[C@]2(C)O[C@@]3(O)[C@@H]4CCCN4C(=O)[C@H](Cc4ccccc4)N3C2=O)C[C@@H]2c3cccc4[nH]cc(c34)C[C@H]21 [Dihydroergotamine tartrate],1.48
10,CCCC(C)(COC(N)=O)COC(=O)NC(C)C (stereo not given) [Carisoprodol],-0.607
11,O=C(CCCN1CCC2(CC1)C(=O)NCN2c1ccccc1)c1ccc(F)cc1 [Spiperone],1.87
12,CCC1(c2cccc(O)c2)CCCCN(C)C1 (stereo not given) [Meptazinol hydrochloride],-0.402
13,CN1[C@@H]2CC[C@H]1C[C@@H](OC1c3ccccc3CCc3ccccc31)C2 [Deptropine citrate],2.68
14,CC(C)CC(N(C)C)C1(c2ccc(Cl)cc2)CCC1 (stereo not given) [Sibutramine HCl],-0.534
15,C[C@]12COC(=O)C[C@@H]1CC[C@@H]1[C@@H]2CC[C@@]2(C)[C@H]1CC[C@]2(C)O [Oxandrolone],-0.429
16,COc1ccc2c(c1)[C@]13CCCC[C@@H]1[C@H](C2)N(C)CC3 [Dextromethorphan hydrobromide monohydrate],-0.149
17,CCC(=O)O[C@H]1CC[C@H]2[C@@H]3CCC4=CC(=O)CC[C@]4(C)[C@H]3CC[C@]12C [Testosterone propionate],-0.502
18,C[C@]12CC[C@@H](O)C[C@@H]1CC[C@@H]1[C@@H]2CC[C@]2(C)C(=O)CC[C@@H]12 [Androsterone],-0.241

row,Structure (SMILES),filipin (z-score)
1,COc1cc2c(cc1OC)C(C)NCC2 (stereo not given),-0.528
2,C[C@]12C[C@H]3S[C@H]3C[C@@H]1CC[C@@H]1[C@@H]2CC[C@]2(C)[C@@H](O)CC[C@@H]12 [Epitiostanol],-0.364
3,C1CCc2nnnn2CC1 [Pentylenetetrazole],-0.452
4,NCCCNCCSP(=O)(O)O [Amifostine],-0.572
5,"CCC1(c2ccc(N)cc2)CCC(=O)NC1=O (stereo not given) [Glutethimide, para-amino]",-0.544
6,CCNCC(O)c1cccc(O)c1 (stereo not given) [Etilefrine hydrochloride],-0.374
7,CCN(CC)C(C)C(=O)c1ccccc1 (stereo not given) [Amfepramone hydrochloride],-0.654
8,CN1CCN(C(=O)OC2c3nccnc3C(=O)N2c2ccc(Cl)cn2)CC1 (stereo not given) [Zopiclone],-0.406
9,CC(O)(CS(=O)(=O)c1ccc(F)cc1)C(=O)Nc1ccc(C#N)c(C(F)(F)F)c1 (stereo not given) [Bicalutamide],-0.405
10,CC(=O)O[C@H]1CC[C@@]2(C)C(=CC[C@@H]3[C@@H]2CC[C@]2(C)C(=O)CC[C@@H]32)C1 [Dehydroisoandosterone 3-acetate],-0.136
11,C[C@H](N)[C@H](O)c1ccc(O)c(O)c1 [Levonordefrin],-0.427
12,C=C1[C@@H]2CC[C@H]3[C@]4(C)C[C@H](O[C@@H]5O[C@H](CO)[C@@H](OS(=O)(=O)O)[C@H](OS(=O)(=O)O)[C@H]5OC(=O)CC(C)C)C[C@@H](C(=O)O)[C@H]4CC[C@]3(C2)[C@@H]1O [Atractyloside potassium salt],-0.383
13,O=c1c2ccccc2[se]n1-c1ccccc1 [Ebselen],-0.372
14,CCC1=C[C@H]2CN3CCc4c([nH]c5ccccc45)[C@](C(=O)OC)(C2)[C@H]13 [Catharanthine],0.958
15,CC(=O)OCC(=O)[C@H]1CC[C@H]2[C@@H]3CC[C@H]4C[C@H](O)CC[C@]4(C)[C@H]3C(=O)C[C@]12C [Alfadolone acetate],0.478
16,CN[C@@H]1[C@@H](O)[C@@H](O[C@@H]2[C@@H](O)[C@H](O[C@H]3O[C@H](CN)CC[C@H]3N)[C@@H](N)C[C@H]2N)OC[C@]1(C)O.CN[C@@H]1[C@@H](O)[C@@H](O[C@@H]2[C@@H](O)[C@H](O[C@H]3O[C@H]([C@@H](C)N)CC[C@H]3N)[C@@H](N)C[C@H]2N)OC[C@]1(C)O.CN[C@@H]1[C@@H](O)[C@@H](O[C@@H]2[C@@H](O)[C@H](O[C@H]3O[C@H]([C@@H](C)NC)CC[C@H]3N)[C@@H](N)C[C@H]2N)OC[C@]1(C)O [Gentamicine sulfate],-0.535
17,O=[N+]([O-])O[C@H]1CO[C@H]2[C@@H]1OC[C@H]2O[N+](=O)[O-] [Isosorbide dinitrate],-0.496
